CDK5 inh: inhibitors of human CDK5/p35 kinase | Q00535+Q15078 | Recombinant CDK5/p35, ADP-Glo luminescence, 60 min | inhibition, % at 10 µM | 330,000 tested, 0.01% active | AID 488839;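 active = highest replicate inhibition of at least 50% and at least 75% of replicates reaching 50%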;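 note: plate controls were DMSO neutral control for no effect and GW8510 at 10 µM for full effect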
NSD2 HMT inh: inhibitors of human histone methyltransferase NSD2 | 310,000 tested, 0.54% active | AID 743445 | NSD2 peptide methylation, AlphaScreen, 120 min | inhibition, % at 12.5 µM; in the data active = inhibition above about 50%
Glyco luc inh: N-linked glycosylation inhibition; AID 588692; reporter increase, % at 12.5 µM; D54 ERlucT glycosylation luciferase reporter, 24 h; percent of 100 nM tunicamycin response; 360,000 tested, 0.23% active;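 active = mean luciferase reporter signal, scaled so untreated is 0 and the glycosylation-blocking control 100, at or above a set limit in every replicate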;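 note: luciferase carries N-glycosylation sites so blocking glycosylation raises the light; 0% = median of neutral control wells and 100% = median of 100 nM tunicamycin wells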
ALR H2O2 inh: blocks human ALR sulfhydryl oxidase activity. P55789. purified ALR, DTT oxidation, H2O2 HRP-luminol luminescence. inhibition, % (test concentration not listed). 290,000 tested, 3.8% active;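 active = mean replicate inhibition above about 79%, with every replicate also reaching it, limit read from the data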
Target sequence (P55789 whole entry, looked up): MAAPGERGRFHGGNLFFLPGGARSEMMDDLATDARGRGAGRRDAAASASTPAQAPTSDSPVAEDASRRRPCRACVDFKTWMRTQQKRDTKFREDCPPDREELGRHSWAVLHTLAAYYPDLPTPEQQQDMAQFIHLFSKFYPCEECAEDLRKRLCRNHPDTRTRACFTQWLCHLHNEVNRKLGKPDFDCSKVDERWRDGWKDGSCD
SUMO Mot1 rescue: inhibitors of SUMOylation pathway: yeast Mot1-301 growth rescue | 320,000 tested, 1% active | growth rescue, % at 18.8 µM | S. cerevisiae Mot1-301 growth rescue, ATP luminescence, 38.5C; percent above DMSO median, 100 means doubled;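 active = every valid replicate shows activation above 250% relative to neutral control wells; inactive = the rest, any valid replicate at or below 250%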;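 note: OY570 slx delta 5 strain wells were the positive control but not used for scaling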
CASP6 VEID inh: blocks human caspase-6 cleavage activity; 350,000 tested, 0.53% active; inhibition, % at 12.5 µM; purified caspase-6, Z-VEID-R110 cleavage fluorescence;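 active = mean inhibition across replicates at least about 35%, with every replicate also reaching that limit, limit read from the data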;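 note: 0% = median of neutral control wells and 100% = no fluorescence left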
Target sequence (P55212 24-179 limits assumed): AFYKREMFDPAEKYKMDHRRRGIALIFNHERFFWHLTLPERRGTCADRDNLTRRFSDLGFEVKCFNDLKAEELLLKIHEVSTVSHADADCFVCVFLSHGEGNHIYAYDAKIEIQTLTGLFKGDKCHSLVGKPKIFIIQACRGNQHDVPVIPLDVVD
Target sequence (P55212 194-293 limits assumed): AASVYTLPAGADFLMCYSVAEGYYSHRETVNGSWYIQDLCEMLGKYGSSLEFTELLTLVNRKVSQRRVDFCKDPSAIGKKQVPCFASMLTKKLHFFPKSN
* = called active by the depositor; x = no result given. Hits are enriched below; roughly 3.9% of the tested compounds scored in any of these assays.

SMILES	CDK5 inh	NSD2 HMT inh	Glyco luc inh	ALR H2O2 inh	SUMO Mot1 rescue	CASP6 VEID inh
CN(C)c1ccc(NS(=O)(=O)c2ccc(-c3csnn3)cc2)cc1	x	13	-2	99*	3	6
COc1cc(C(=O)NNC(=S)NC(=O)c2ccc(Cl)cc2)cc(OC)c1OC	1	2	1	96*	-14	x
Cc1c(C(=O)N2CCCC2)oc2c1-c1nn(CC(=O)NCCCOC(C)C)cc1CC2	x	138*	0	-40	-27	9
CC(=O)NCCc1c[nH]c2ccc(OCc3ccccc3)cc12	x	1	0	-2	11	5
CCCCC(NC(=O)CCc1c(C)c2cc3c4c(oc3c(C)c2oc1=O)CCCC4)C(=O)O (stereo unspecified)	2	5	0	96*	136	5
CC(C)C(NC(=O)/C=C/c1ccc(F)cc1)C(C)C	-1	-3	0	-3	288*	x
COc1cccc(-c2cc(N)nn2C(=O)Nc2ccc(Cl)cc2)c1	0	x	1	100*	0	-1
C/C=C/c1ccc([C@@H]2[C@H](CO)N(C(=O)CN(C)C)C23CN(C(=O)C2CCCC2)C3)cc1	x	x	x	x	x	-2
O=C(Nc1ccc(S(=O)(=O)Nc2ncccn2)cc1)C1=COCCO1	-4	3	0	97*	433	0
c1ccc2sc(N3CCOCC3)nc2c1	0	0	2	-2	-9	x
COc1cc(NC(=O)[C@H]2CCCN2S(=O)(=O)c2cccc3cccnc23)cc(OC)c1OC	0	x	5	-5	-1	2
O=C(C[C@H]1C=C[C@H](NC(=O)Nc2cc(F)ccc2F)[C@@H](CO)O1)Nc1ccccc1	x	x	x	x	x	0
Cc1cccc(NC(=O)CNC(=O)CCc2nc3sc4c(c3c(=O)[nH]2)CCCC4)c1C	-4	5	4	3	-7	41*
COc1cc(C=C2C(=O)c3ccccc3C2=O)ccc1OCC(=O)N1CCOCC1	x	4	x	x	x	x
COc1ccc(NC(=O)CSc2nnc(-c3ccco3)c(-c3ccco3)n2)cc1OC	-2	3	-4	90*	183	x
C[C@H]1CN([C@@H](C)CO)C(=O)c2cccc(NC(=O)C3CCCCC3)c2O[C@@H]1CN(C)S(C)(=O)=O	x	x	x	x	x	0
CC1(C)Cc2c(c(N3CCOCC3)nc3sc(-c4ccc(C(=O)O)o4)c(N)c23)CO1	0	10	0	50	0	x
COCC(C)NC(=O)CCS(=O)(=O)c1nc(-c2ccc(OC)cc2)cc(C(F)(F)F)n1 (stereo unspecified)	-1	0	-5	97*	3	x
COc1cc(NC(=O)c2cc(OC)c(OC)c(OC)c2)ccc1NC(=O)c1cccs1	-6	0	-3	2	12	0
O=C(NC1CCN(Cc2ccccc2)CC1)c1ccc(S(=O)(=O)NCc2ccco2)cc1	2	5	-4	-20	8	x
CCCC(=O)Nc1ccc2c(c1)C(=O)N(C)C[C@H](OC)[C@H](C)CN(C)[C@H](C)CO2	x	x	x	x	x	-11
N#Cc1ccc(NC(=O)CSc2nc3[nH]c(=O)cc(O)c3s2)cc1	1	1	2	99*	-9	-2
O=C(C[C@@H]1CC[C@H]2[C@@H](COC[C@@H](O)CN2Cc2cccc(F)c2)O1)NCc1ccncc1	x	x	x	x	x	-1
CCc1ccc(-c2nc(CS(=O)CC(=O)O)c(C)o2)cc1 (stereo unspecified)	-2	7	0	99*	3	9
O=C(c1ccc(F)cc1)N1CCN(C(=O)c2cccnc2)CC1	0	1	0	-5	-1	x
SMILES	CDK5 inh	NSD2 HMT inh	Glyco luc inh	ALR H2O2 inh	SUMO Mot1 rescue	CASP6 VEID inh
CCN(c1ccc(NC(=O)c2cccc(S(=O)(=O)N3CCN(C)CC3)c2)cc1)C(C)C	0	7	-3	99*	2	-5
CO[C@@H]1CC[C@@H]2CCN(C)C(=O)CCCN(C)C(=O)c3cc(C#N)ccc3OC[C@H]1O2	x	x	x	x	x	0
Cc1c(NC(=O)OC(C)C)sc(=S)n1C	-3	-1	1	98*	-5	0
c1ccc(CNc2ncnc3sc4c(c23)CCCC4)nc1	-3	1	0	96*	2	3
Cc1cc(N2CCCCC2)nc2ccccc12	0	-7	1	0	201	-2
COc1ccc(/C=N/NC(=O)CNC(=O)COc2ccccc2)cc1	1	-1	4	1	-3	x
C[C@@H]1CN([C@H](C)CO)C(=O)Cc2cc(NC(=O)Nc3ccc(F)cc3)ccc2O[C@@H]1CN(C)S(=O)(=O)c1ccccc1	x	x	x	x	x	0
Cc1ccc(-c2nc(CS(=O)CC(=O)N3CCN(c4ccccc4)CC3)c(C)o2)cc1 (stereo unspecified)	1	13	3	98*	43	0
O=C(c1ccccc1)N1C[C@H]2[C@@H](c3ccccc31)[C@H](CO)N2S(=O)(=O)c1ccccc1	x	x	x	x	x	3
CN(C)C(=O)[C@H]1[C@H](CO)[C@H]2Cn3c(ccc(-c4ccccc4)c3=O)[C@@H]1N2Cc1ccccn1	x	x	x	x	x	0
CCNC(=O)C[C@H]1C=C[C@H](NC(=O)C2CC2)[C@H](CO)O1	x	x	x	x	x	11
Cc1ccc(-n2c(C)n[nH]c2=S)cc1C	0	-2	2	x	5	-2
O=C(O)c1ccc(N=c2oc3cc(O)ccc3cc2C(=O)NCc2ccccc2)cc1	1	10	-1	90*	-8	10
COc1ccc2[nH]cc(/C=N/NS(=O)(=O)c3ccc(C)cc3)c2c1	-3	6	-1	x	-16	0
CCCNC(=O)N1CC2(CCN(Cc3cccc(F)c3)CC2)c2c([nH]c3cc(OC)ccc23)[C@H]1CO	x	x	x	x	x	1
CC(C)CNc1cccc2c1S(=O)(=O)N(Cc1ccc(F)cc1)[C@@H](C)[C@H](c1ccccc1)O2	x	x	x	x	x	0
CCCNC(=O)Nc1ccc2c(c1)C(=O)N(C)C[C@H](OC)[C@@H](C)CN(C(=O)C1CC1)[C@@H](C)CO2	x	x	x	x	x	2
C[C@@H]1CN([C@@H](C)CO)C(=O)c2cc(NS(=O)(=O)c3ccc(Cl)cc3)ccc2O[C@@H]1CN(C)C	x	x	x	x	x	4
CCN(CCCNc1ncnc2nc[nH]c12)c1cccc(C)c1	-1	x	-1	99*	-3	2
O=C(c1c(O)cc(O)cc1O)C1c2c(cc(O)c3c2O[C@H](c2ccc(O)cc2)[C@@H](O)C3)OC1c1ccc(O)cc1 (stereo partly specified)	1	x	1	99*	8	37*
O=C(Cc1cccnc1)N1[C@H](CO)[C@H](c2ccccc2)[C@@H]1CNCC1CCC1	x	x	x	x	x	-3
C=CCOc1cccc(CNc2ccc3[nH]c(=O)[nH]c3c2)c1	1	2	-2	99*	66	2

From PubChem
